The source made the active and inactive calls. The calls were made as follows: active = hit-call score of the fitted dose curve at least 0.9, where 1 is the maximum; inactive = score below 0.9.

Read-out in this test: UDP glucuronosyltransferase (UGT1A1), UGT1A1 (gene 54658)
Put plainly: LTEA_HepaRG_UGT1A1: Life Technologies and Expression Analysis (LTEA) Assay for UDP glucuronosyltransferase (UGT1A1) using HepaRG (AID 2283538). Conditions: mRNA level, 48 h; actives raise or lower the signal. As to the method: LTEA_HepaRG is a cell based, multiplexed-readout assay that uses HepaRG, a human liver cell line, with measurements taken at 48 hours after chemical dosing on a 96-well plate.LTEA_HepaRG_UGT1A1 is one of 102 assay component(s) measured in the LTEA HepaRG cell culture assay. It is a marker of Steatosis/NR mediated metabolism.Data from the assay component LTEA_HepaRG_UGT1A1 was analyzed into 1 endpoint. This assay endpoint, LTEA_HepaRG_UGT1A1, was analyzed with bidirectional fitting relative to DMSO as the negative control and baseline of activity. Using a type of inducible reporter, measures of mRNA induction for gain or loss-of-signal activity can be used to understand regulation of transcription factor activity. To generalize the intended target to other relatable targets, this assay endpoint is annotated to the transferase intended target family, where the subfamily is glucuronosyltransferase.
A total of 1060 chemcials from the ToxCast library were tested in eight-point concentration-response experiments. Cell culture and cytotoxicity assays were conducted at Thermo Fisher Scientific's Custom Services facility (Madison, WI). A single lot of human HepaRG cells (Thermo Fisher Scientific, Frederick, MD) was used for the cell culture experiments. 96-well format collagen type I coated plates of human HepaRG cells were prepared using established methods. Briefly, cryopreserved HepaRG cells were thawed, plated at a density of approximately 100,000 cells/well in HepaRG Thaw, Plate, and General Purpose media (HPRG770, Thermo Fisher Scientific), and incubated for 48 hours. 0.5% DMSO was selected as vehicle control to balance the requisite need of DMSO in HepaRG cultures to maintain differentiation (for example, baseline metabolism, proportions of hepatocytes vs. cholangiocytes), while enabling further hepatic receptor pathway activation (for example, PXR and CAR) in response to chemical exposure. 48 hours after plating, the culture medium was replaced with HepaRG Serum-Free Incudtion Media. Cells were exposed to each test chemical in duplicate and maintained in CO2 incubators for another 48 hours. Chemical plates were thawed to room temperature and 200x concentrations of treatment groups were prepared. 8-point conentration-reponse curves were made with the highest exposure at 100 uM, followed by half-log dilutions, all in 0.5% DMSO. Each test plate contained variouse controls, induction positive controls (1mM phenobarbital), cytotoxicity positive controls ([…] aflatoxin B1), vehicle controls (0.5% DMSO), and total lysis controls (0.5% DMSO). Cell morphology images were taken using an Essen IncuCyte FLR automated microscope, with six 96-well plates imaged in about 24 minutes. Images were captured and exported and JPEG files. Spent culture media was transfered to black-well plates for the LDH assay, and remaining media was sorted at -80 C for later use. Cells were treated with RLT buffer and frozen until shipped for gene expression analysis. Total RNA was isolated from the cell suspension in 75 uL of Buffer RLT (Qiagen, Germantown, MD 20874) by Quintiles/Expression Analysis (Durham, NC) using a custom isolation procedure. Total RNA from each plate well was transferred to a preamplification plate. Fluidigm's 96.96 Dynamic ArrayTM (Fluidigm, Amsterdam, the Netherlands) technology was used for gene expression analyses by quantitative reverse transcription polymerase chain reaction (qRT-PCR, performed by Quintiles/Expression Analysis, Durham, NC)89. Standard TaqManTM Assays (Applied Biosystems/ThermoFisher Scientific, Foster City, CA) were used to assess the expression of 93 genes selected based on their selectivity and sensitivity to important hepatic receptors known to be modulated by environmental chemicals; importance in human hepatocyte functionality; and hepatotoxicity. […]
In the case of `Cc1nc(-c2ccccn2)ncc1C(=O)Nn1cc(C)c2cc(F)ccc21`, the concentration at half-maximal activity (AC50) was 12 µM (active). For `CCN(CC)C(=S)SSC(=S)N(CC)CC`, the result was inactive. Regarding `O=C(O)[C@H](O)[C@@H](O)C(=O)O`, the result was inactive.

Consider `c1ccc(C(O[C@@H]2CCCN(CCc3ccc4c(c3)OCO4)C2)c2ccccc2)cc1`, for which the AC50 was 79.1 µM (active). Turning to `O=C(O)c1cccc(C(=O)O)c1`, the result was inactive. In the case of `C=CN1CCCC1=O`, the call was inactive. For the compound `CCCCCCCCN(C)C`, the compound was classed as inactive. With `OCC(CO)(CO)CO`, the compound was classed as inactive. On to `OCc1ccccc1`, for which the outcome was inactive. Take `Cn1c(=O)c2[nH]cnc2n(C)c1=O`: the call was inactive. For the compound `Nc1ccn([C@@H]2O[C@H](CO)[C@@H](O)[C@@H]2O)c(=O)n1`, the call was inactive. The same measure, in the same setting: in the case of `CCCCOC(=O)c1ccccc1` it was “inactive”; in that of `O=C(O)c1ccc2c(c1)nc(C(=O)NC1CCN(C3CC3)CC1)n2Cc1cc(-c2ccc(Cl)s2)on1`, “inactive”. Turning to `CC(C)c1nnc2ccc(-c3ocnc3-c3cc(F)ccc3F)cn12`, the concentration at half-maximal activity (AC50) was 0.836 µM (active). As to `Cc1ccc(S(=O)(=O)NC(=O)NN2CCCCCC2)cc1`, the result was inactive.

Regarding `CC(C)CCCCCCOC(=O)C1CCCCC1C(=O)OCCCCCCC(C)C` (stereo not given), the compound was classed as inactive. The same measure, in the same setting: in the case of `C=CCc1cc(S(=O)(=O)c2ccc(O)c(CC=C)c2)ccc1O` it was “inactive”. Take `Cc1nccn1-c1ccc(Sc2cccc(C3(C(N)=O)CCOCC3)c2)cc1`: the AC50 was 23 µM (active). Same read-out and setting: in the case of `COc1cc(C(C)C)c2c(c1)S(=O)(=O)N(COc1cc(=O)n3cccc(OCCN4CCCCC4)c3n1)C2=O` it was 22.6 µM (active). With `CCCCCCOC(=O)CC(CC(=O)OCCCCCC)(OC(=O)CCC)C(=O)OCCCCCC`, the compound was called inactive. The same measure, in the same setting: with `C[C@]12C=CC(=O)C=C1CC[C@H]1[C@@H]3C[C@@H](O)[C@](O)(C(=O)CO)[C@@]3(C)C[C@H](O)[C@@]12F` the entry was “inactive”; with `CCc1cccc(CC)c1N`, “inactive”. For `O=C(NO)C1(NS(=O)(=O)c2ccc(Oc3ccc(F)cc3)cc2)CCOCC1`, the AC50 was 12.2 µM (active). Consider `NC(N)=O`, for which the outcome was inactive. As to `OC[C@H]1O[C@@H]2O[C@H]3[C@H](O)[C@@H](O)[C@@H](O[C@H]4[C@H](O)[C@@H](O)[C@@H](O[C@H]5[C@H](O)[C@@H](O)[C@@H](O[C@H]6[C@H](O)[C@@H](O)[C@@H](O[C@H]7[C@H](O)[C@@H](O)[C@@H](O[C@H]1[C@H](O)[C@H]2O)O[C@@H]7CO)O[C@@H]6CO)O[C@@H]5CO)O[C@@H]4CO)O[C@@H]3CO`, the compound was called inactive.

Consider `CCCCCCCCCC`, for which the compound was called inactive. Regarding `O=S(=O)(O)c1ccc(N=Nc2c(O)ccc3cc(S(=O)(=O)O)ccc23)cc1`, the call was inactive. For the compound `O=C1CN(N=Cc2ccc([N+](=O)[O-])o2)C(=O)N1`, the call was inactive.

For the compound `c1ccc2ncccc2c1`, the result was inactive. As for `COc1cc2c(c(OC)c1OC)-c1ccc(OC)c(=O)cc1[C@@H](NC(C)=O)CC2`, the AC50 is 0.113 µM (active). As to `c1ccc2cc3ccccc3cc2c1`, the AC50 was 13.1 µM (active). Consider `C[C@@H](Oc1ccc(CNC(=O)c2cccnc2Oc2ccc3c(c2)OCO3)c(F)c1)C(=O)O`, for which the call was inactive.

Consider `COS(C)(=O)=O`, for which the call was inactive. `CCCCCOC(C)=O`: the compound was classed as inactive.

With `CCCC(CCC)C(=O)O`, the call was inactive.

With `OC(CCl)CCl`, the outcome was inactive. In the case of `CCc1ccc(O)c(C(C)(C)C)c1`, the result was inactive.

As for `CC[C@H](C)C(=O)O[C@H]1C[C@H](O)C=C2C=C[C@H](C)[C@H](CC[C@@H](O)C[C@@H](O)CC(=O)O)[C@H]21`, the call was inactive.

Turning to `c1ccc2c(c1)-c1cccc3c1c-2cc1ccccc13`, the compound was called inactive. `CC1(C)C(=O)N(Cl)C(=O)N1Cl`: the result was inactive.

By AC50 is commonly meant the midpoint of the concentration-response curve, whichever way the signal moves.

(Values after PubChem BioAssay (EPA / NIEHS).)
